Screening data deposited in PubChem by National Center for Advancing Translational Sciences (NCATS).
Rows were chosen to be rich in hits. Some 2.5% of all compounds tested hit in one or more screens of this group.
Pol beta inh: qHTS Assay for Inhibitors of DNA Polymerase Beta; P06746; Pol beta primer extension/strand displacement, fluorescence kinetic; Potency, µM (highest dose often 114 µM), hits mostly inhibitors; actives 1.3% (n = 340,000)
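Pol beta (10 nM) and compounds were preincubated 15 min at room temperature, then 50 nM substrate (final) started primer extension/strand displacement. Reads were taken at 0 and 10 min; concentration-response data were fitted to a four-parameter Hill equation.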
Pol kappa inh: qHTS for Inhibitors of Polymerase Kappa; DNA polymerase kappa (Homo sapiens), Q9UBT6; purified Pol kappa, fluorescent DNA synthesis assay, 10 min; Potency, µM (titrated, usually from 107 µM), usual class: inhibitors; actives 0.53% (n = 400,000)
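Fluorescent qHTS in 1536-well format: enzyme (10 nM) and compound sat 15 min at room temperature before 50 nM substrate (final) was added. Signal taken at 0 and 10 min; no-enzyme buffer wells were negative controls.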
POLH inh: qHTS for Inhibitors of Polymerase Eta; DNA polymerase eta (Homo sapiens), Q9Y253; recombinant Pol eta, fluorescent DNA replication assay; Potency, µM (series often up to 114 µM), usual class: inhibitors; actives 1.2% (n = 390,000); AID 588591, 2011
Target sequence (Q9Y253 whole entry, looked up): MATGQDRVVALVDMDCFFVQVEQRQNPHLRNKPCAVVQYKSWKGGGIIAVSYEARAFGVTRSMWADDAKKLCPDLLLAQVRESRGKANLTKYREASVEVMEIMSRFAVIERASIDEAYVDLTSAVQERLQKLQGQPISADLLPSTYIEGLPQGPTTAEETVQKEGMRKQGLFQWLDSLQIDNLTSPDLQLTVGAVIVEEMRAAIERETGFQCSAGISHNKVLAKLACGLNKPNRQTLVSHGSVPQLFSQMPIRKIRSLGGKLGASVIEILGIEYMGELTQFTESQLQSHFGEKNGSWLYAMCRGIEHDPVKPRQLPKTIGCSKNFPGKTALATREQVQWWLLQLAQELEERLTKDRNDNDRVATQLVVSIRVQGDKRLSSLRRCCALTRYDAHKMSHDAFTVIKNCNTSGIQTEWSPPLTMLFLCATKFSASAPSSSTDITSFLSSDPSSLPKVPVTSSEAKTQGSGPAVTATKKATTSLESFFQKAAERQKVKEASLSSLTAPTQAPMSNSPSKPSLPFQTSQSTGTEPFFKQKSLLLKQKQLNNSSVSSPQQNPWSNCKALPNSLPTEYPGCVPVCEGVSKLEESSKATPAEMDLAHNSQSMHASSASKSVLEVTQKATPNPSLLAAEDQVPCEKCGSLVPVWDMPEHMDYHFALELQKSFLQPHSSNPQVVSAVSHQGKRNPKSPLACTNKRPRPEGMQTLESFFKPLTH
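Pol eta at 10 nM preincubated with compounds 15 min at room temperature; reaction started with fluorescent substrate (50 nM final) and read kinetically at 0 and 10 min.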
Pol iota inh: qHTS for Inhibitors of Polymerase Iota; actives 1% (n = 390,000); DNA polymerase iota (Homo sapiens), Q9UNA4; AID 588590, 2011; Pol iota fluorescent replication assay, 10 min; Potency, µM (doses to about 115 µM), usual class: inhibitors
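Fluorescent replication assay read twice, at 0 min and 10 min after adding 50 nM (final) substrate. Enzyme (10 nM) and compounds were first incubated 15 min at room temperature; enzyme-free buffer wells were negative controls.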
APE1 inh: qHTS Assay for Inhibitors of the Human Apurinic/apyrimidinic Endonuclease 1 (APE1); DNA repair nuclease/redox regulator APEX1 (Homo sapiens), P27695; recombinant APE1, TAMRA/BHQ-2 abasic DNA cleavage fluorescence; Potency, µM (highest dose often 65.8 µM), actives largely listed as inhibitors; actives 0.35% (n = 350,000); AID 2517, 2012; also: nearly all actives have a fitted effect of over 55% in size
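Endonuclease cleavage of a quenched abasic-site DNA duplex (50 nM) by APE1 (0.75 nM) was tracked by TAMRA dequenching. Compounds were preincubated with enzyme 15 min at room temperature; data normalized to buffer-only and DMSO wells plus NSC13755 control.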
L3MBTL1 block: qHTS Assay for the Inhibitors of L3MBTL1; Lethal(3)malignant brain tumor-like protein 1 (Homo sapiens), Q9Y468; AlphaScreen L3MBTL1–H3K9me1 peptide binding; Potency, µM (doses to about 57.1 µM), most hits filed as inhibitors; actives 0.66% (n = 230,000); also: nearly all actives have a fitted effect of over 60% in size
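Displacement of a biotinylated histone H3(1-15) peptide monomethylated at Lys9 (75 nM) from L3MBTL1 (50 nM) was measured by AlphaScreen after a 30 min room-temperature compound incubation; cefsulodin titration served as intraplate control.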
A number is an active result; n = inactive; u = inconclusive; x = not tested or not shown; [ ] = another dose, or the depositor's remark. Calls follow the shape of the dose curve; as a rule, active = well fitted curve in the direction sought with a large enough effect; inconclusive = small, poorly fitted or top-dose-only effect, or another doubt; inactive = no such curve, though single readings can be large; an effect the other way counts as inactive or inconclusive.

SMILES | Pol beta inh | Pol kappa inh | POLH inh | Pol iota inh | APE1 inh | L3MBTL1 block
Cc1c(OCC(=O)NCC(O)c2ccccc2)ccc2c3c(c(=O)oc12)CCC3 (configuration not stated) | n | n | n | n | n | x
Cc1ccc(N2CC(C(=O)OCC(=O)Nc3cccc(Cl)c3C)CC2=O)cc1 (configuration not stated) | x | n | n | n | n | n
CN(C)S(=O)(=O)N(CC(=O)NCCSc1ccc(Cl)cc1)c1ccccc1 | 22.4µM | n | u | u | x | x
Cc1cc(C(=O)CN2C(=O)C(=O)N(C3CCCC3)C2=O)c(C)n1CCc1ccc(F)cc1 | x | n | n | n | n | n
CCOC(=O)NC1(NCC(C)C)Oc2ccccc2O1 | u | u | n | u | u | x
CC(C)C[C@@H](CC(=O)N[C@H](CC(=O)N[C@@H]1CCCC[C@H]1C(=O)N[C@H](CC(=O)N[C@@H](CCC(=O)O)CC(=O)O)Cc1c[nH]c2ccccc12)C(C)C)NC(=O)[C@@H]1CCCC[C@H]1N | x | x | x | x | n | x
CCC(=O)Nc1c(C#N)c2nc3ccccc3nc2n1-c1ccc(C)cc1 | x | n | n | n | x | x
CC1=NN(Cc2ccccc2)C(=O)C1 | n | n | n | 3.2µM | n | n
COc1ccc(-c2csc(C(C#N)=C(O)CSc3nccn3C)n2)cc1OC | x | n | 45µM | 14µM | x | x
S=C(NC1CCCCC1)N1CCC([C@H]2C=NC=N2)CC1 | x | n[12 µM] | x | x | n | x
Cc1cccc(Nc2nnc(SC/C(O)=C(\C#N)c3nc4ccccc4[nH]3)s2)c1 | u | n | u | n | n | n
Cc1ccccc1NC(=O)Cn1nnc(S(=O)(=O)c2ccc(C(C)(C)C)cc2)c1N | 32µM | n | n | u | n | n
O=S(=O)(C/C(=C/CO)S(=O)(=O)c1ccccc1)c1ccccc1 | n | n | n | 22µM | n | n
COc1ccc(C(=O)NC(C(=O)OCC(=O)Nc2sccc2C(N)=O)C(C)C)cc1 (configuration not stated) | x | n | 89.1µM | u | n | n
COc1cc(-c2noc(CSc3nc(-c4ccc(F)cc4)cc(=O)[nH]3)n2)cc(OC)c1OC | n | n | n | u | x | x
O=C(CCl)N1CCN2C(=O)c3ccccc3C12c1ccc(Cl)cc1 (configuration not stated) | n | n | 79.4µM | n | n | n
COc1cc(/C=C2\SC(=S)N(NS(=O)(=O)c3ccccc3)C2=O)ccc1O | n | n | u | 32µM | n | n
O=C(/C=C/c1ccccc1)Nc1cccc(C(=O)O)c1 | n | n | n | n | n | n
CNS(=O)(=O)c1cccc(C(=O)OCc2cc(=O)oc3c(C)c(O)ccc23)c1 | 10µM | n | u | u | n | x
O=C(COc1ccccc1F)Nc1ccc(-c2nc3ccccc3s2)cc1 | 45µM | n | n | n | n | n
CCCCCCCCCC[n+]1ccc(/C=C/c2ccc(N(C)C)cc2)c2ccccc21 | x | 39.8µM | x | 50.1µM | x | x
O=[N+]([O-])c1c(Nc2cccc(O)c2)cc(Cl)c2nonc12 | n | n | 25µM | 13µM | n | n
CC1CCN(C2=C(NS(=O)(=O)c3ccc(Br)cc3)C(=O)c3ccccc3C2=O)CC1 | n | n | n | 7.1µM | n | x
O=C(CCc1nc2sc3c(c2c(=O)[nH]1)CCCC3)NCCc1ccccc1 | x | u | u | 50µM | n | u
NC(=O)c1ccsc1NC(=O)COC(=O)c1cnccn1 | x | u | u | 79.4µM | n | n
SMILES | Pol beta inh | Pol kappa inh | POLH inh | Pol iota inh | APE1 inh | L3MBTL1 block
Cc1ccc2c(nc3s/c(=C/c4cccs4)c(=O)n32)c1C | 31.6µM | u | 20µM | u | n | n
O=C(NCc1ccco1)c1cccc(NC(=O)c2ccccc2)c1 | n | n | n | n | n | n[11.4 µM]
O=C(O)c1ccc(Nc2cc(Cl)c3nonc3c2[N+](=O)[O-])cc1 | n | n | n | 8.9µM | n | n
Cc1ccc(CN(Cc2ccco2)c2cnc(S(C)(=O)=O)nc2C(=O)Nc2ccccc2Br)o1 | n | n | n | n | x | x
COc1ccc(NC(=O)NNC(=O)c2cc3ccccc3cc2O)cc1 | u | n | n | u | n | x
Cn1cccc1-c1cc(C(=O)N/N=C/c2ccc(Cl)cc2)[nH]n1 | u | u | n | n | n | x
Cc1noc(C)c1S(=O)(=O)Nc1cccc(CO)c1 | n | n | n | n | n | x
CNc1ccc(/C=C2\C=Cc3ccccc32)cc1Cl | x | n | x | n | x | x
O=C1c2ccccc2NC(c2ccc(-c3ccc(-c4ccccc4)cc3)o2)N1O (configuration not stated) | x | x | x | x | n | x
CC(=O)Nc1ccc(S(=O)(=O)CC(=O)CS(=O)(=O)c2ccc(NC(C)=O)cc2)cc1 | x | x | 35µM | x | x | x
CC(CCc1ccco1)NC(=O)CCc1nnc2ccc(NCc3ccc(Cl)cc3)nn12 (configuration not stated) | n | 79µM | n | 25µM | n | x
CCN(CC)c1nc(NC2CCN(C)CC2)c2cc(OC)c(OC)cc2n1 | x | n | x | n | x | x
COc1ccc(C(=O)Oc2ccc(/C=N/Nc3ccc(Cl)c(C(=O)O)c3)cc2OC)cc1 | u | n | 79.4µM | n | n | x
Cn1c(C(c2cc3ccccc3n2C)c2cc3ccccc3n2C)cc2ccccc21 | x | n | x | n | x | x
COc1cc([N+](=O)[O-])ccc1-c1ccc(/C=C2\C(=O)ON=C2c2ccccc2)o1 | x | n | 79µM | u | x | x
CC(C)=C1CCC(C)CC1=O (configuration not stated) | x | x | x | x | n | x
COC(=O)CCCC1=CC2=CC(=O)C(C)(OC(=O)c3cccs3)C(=O)C2=CN1CCCOC(C)C (configuration not stated) | n | n | n | 25µM | n[12.4 µM] | x
CC(=O)NC(Cc1c(F)c(F)c(F)c(F)c1F)C(=O)NCC(N)C(=O)c1ccccc1 (configuration not stated) | x | n | x | n | x | x
N#Cc1ccccc1Cn1c(=O)n(CCCC(=O)NCc2ccccc2Cl)c(=O)c2ccccc21 | n | n | n | 89µM | x | x
Cc1cc2c(c(=O)o1)C1O[C@](c3ccsc3)(Cc3cc(C#N)ccc31)O2 | 10µM | x | x | x | u | x
Cc1ccc(-n2nnnc2SCC(=O)NNC(=O)c2ccc([N+](=O)[O-])cc2)cc1 | 5.6µM | u | u | u | n | n
COc1cc2c(NC3CCN(C)CC3)nc(N3CCCN(C)CC3)nc2cc1OCCCCN | x | 79µM | x | 20µM | x | x
